# RGS4-Gao reg = modulators of RGS4 binding to Galphao, primary screen, biochemical, multiplexed bead flow cytometry. hit rate 0.33% among 220,000. actives lie on both sides. AID 1415, 2008. Guanine nucleotide-binding protein G(o) subunit alpha (Homo sapiens), P09471. binding response (% of control), % at 10 µM; in the data active = binding response below about 49% or above about 150%; inactive = in between;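 note: fluorescent Galphao activated with aluminum fluoride binding bead-coupled RGS4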
# RGS16-Gao HTS = modulators of RGS16 binding to Galphao, primary screen, biochemical, human proteins, multiplexed bead flow cytometry | Regulator of G-protein signaling 16 (Homo sapiens) + Guanine nucleotide-binding protein … | bead-based flow cytometry RGS16-Galphao binding, fluorescence; actives lie on both sides | hit rate 0.38% among 220,000 | binding response (% of control), % at 10 µM;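 note: Galphao activated by GDP with aluminum fluoride before binding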
# Target sequence (O15492 whole entry, looked up): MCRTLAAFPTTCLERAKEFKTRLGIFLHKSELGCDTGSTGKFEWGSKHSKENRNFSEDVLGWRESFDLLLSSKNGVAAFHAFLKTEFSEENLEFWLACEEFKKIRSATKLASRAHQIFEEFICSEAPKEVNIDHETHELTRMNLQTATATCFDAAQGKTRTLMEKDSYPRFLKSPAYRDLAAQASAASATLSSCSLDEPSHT
# Target sequence (P09471 whole entry, looked up): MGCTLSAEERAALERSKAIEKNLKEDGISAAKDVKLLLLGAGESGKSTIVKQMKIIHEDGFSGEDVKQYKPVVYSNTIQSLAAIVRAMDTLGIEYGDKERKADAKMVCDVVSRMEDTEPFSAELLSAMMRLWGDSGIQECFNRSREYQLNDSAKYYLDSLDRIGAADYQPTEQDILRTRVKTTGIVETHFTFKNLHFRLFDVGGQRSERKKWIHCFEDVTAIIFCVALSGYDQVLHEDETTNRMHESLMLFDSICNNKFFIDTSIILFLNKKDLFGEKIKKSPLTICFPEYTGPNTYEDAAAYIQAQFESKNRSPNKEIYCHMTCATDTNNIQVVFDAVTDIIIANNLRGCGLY
# RGS8-Gao = RGS8-Galphao binding modulators, primary screen, biochemical, multiplexed bead flow cytometry | response (percent of control binding), % at 10 µM | hit rate 0.34% among 220,000 | actives lie on both sides; in the data active = response below about 60% or above about 140%; inactive = in between;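 note: Galphao activated as the GDP aluminium fluoride complex binding bead-coupled RGS8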
# RGS7-Gao reg = RGS7-Galphao binding modulators, primary screen, biochemical, multiplexed bead flow cytometry; actives lie on both sides; AID 1439, 2008; binding response (% of control), % at 10 µM; Guanine nucleotide-binding protein G(o) subunit alpha (Homo sapiens), P09471; hit rate 0.35% among 220,000; in the data active = binding response below about 49% or above about 150%; inconclusive = no clear call, values can overlap the other calls; inactive = in between;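 note: fluorescent Galphao held in activated GDP-AlF4 state binding bead-coupled RGS7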
# RGS4-Gao HTS = modulators of RGS–Galpha-o binding, primary screen, biochemical, multiplexed beads, flow cytometry, RGS4/7/8/16/19; shares compounds with RGS16-Gao HTS; multiplexed bead flow cytometry; RGS4–Galpha-o binding response, % at 10 µM; hit rate 99% among 1,600;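 note: fluorescently labeled Galpha-o bound to GDP with aluminium fluoride binding biotinylated RGS beads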
# Avidin counter = disruption of biotin probe capture by avidin, counter-screen for RGS protein interaction modulators, biochemical, flow cytometry, bead-based; shares compounds with RGS16-Gao HTS; streptavidin beads, fluorescein-biotin binding; inhibition, % at 10 µM; 1,700 tested, under 10 active; AID 1783, 2009;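 active = inhibition above 50%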;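 note: median green fluorescence of gated singlet beads compared with DMSO control wells; 0% = DMSO wells and 100% = complete loss of bead fluorescence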
# RGS8-Gao confirm = RGS8-Galphao binding modulators, confirmation, biochemical, multiplexed bead flow cytometry, single concentration | shares compounds with RGS16-Gao HTS | bead-based flow cytometry RGS8-Galphao binding, fluorescence; actives lie on both sides | binding response (% of control), % at 10 µM | hit rate 3% among 1,700 | AID 1836, 2009; in the data active = binding response below about 72% or above about 130%; inactive = in between;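 note: Galphao activated as GDP AlF4 complex before binding bead RGS8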
# RGS7-Gao confirm = RGS7-Galphao binding modulators, confirmation, biochemical, multiplexed bead flow cytometry, single concentration; shares compounds with RGS16-Gao HTS; bead-based flow cytometry RGS7-Galphao binding; actives lie on both sides; response (percent of control binding), % at 10 µM; hit rate 7.8% among 1,700; in the data active = response below about 75% or above about 130%; inactive = in between;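 note: fluorescent Galphao activated with GDP and aluminum fluoride binding bead-coupled RGS7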
# RGS16-Gao conf = modulators of RGS16-Galphao protein binding, confirmation, biochemical, single concentration, multiplexed bead flow cytometry | hit rate 4% among 1,700 | shares compounds with RGS16-Gao HTS | response (% of control binding), % at 10 µM | bead-based flow cytometry; actives lie on both sides; in the data active = response below about 74% or above about 130%; inactive = in between;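 note: Galphao activated as the GDP aluminium fluoride complex binding bead-coupled RGS16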
# RGS4-Gao single = modulators of RGS4-Galphao protein binding, confirmation, biochemical, single concentration, multiplexed bead flow cytometry; shares compounds with RGS16-Gao HTS; actives lie on both sides; binding response (% of control), % at 10 µM; hit rate 4% among 1,700; AID 1840, 2009; in the data active = binding response below about 74% or above about 130%; inactive = in between
# RGS19-Gao conf = regulators of RGS19-Galphao binding, confirmation, biochemical, single point, multiplexed bead flow cytometry | shares compounds with RGS16-Gao HTS | hit rate 5% among 1,700 | bead-based flow cytometry RGS19-Galphao binding; actives lie on both sides | response (percent of control binding), % at 10 µM; in the data active = response below about 50% or above about 160%; inactive = in between;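 note: 100% = no compound control and 0% = blank background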
# * marks the source's active call; other numbers are inactive results; ? = inconclusive; nt = no result given; [ ] = remark or other dose. Rows were chosen to be rich in hits. Some 0.78% of all compounds tested hit in one or more screens of this group. Unless noted, the rule behind the calls is not given here.
SMILES,RGS4-Gao reg,RGS16-Gao HTS,RGS8-Gao,RGS7-Gao reg,Avidin counter,RGS8-Gao confirm,RGS7-Gao confirm,RGS16-Gao conf,RGS4-Gao single,RGS19-Gao conf,others
Cc1ccc(NC(=O)CC2C(=O)NC3CCCCC3N2C(=O)c2ccc(F)cc2)cc1C (stereo not drawn),104,85,101,100,nt,nt,nt,nt,nt,nt,
CC(C)c1onc(C(=O)N2CCCCC2C)c1[N+](=O)[O-] (stereo not drawn),28*,-45,30*,23*,-1,104,102,107,101,103,
Cc1cc(OC(=O)c2ccc(S(=O)(=O)N3CCCC3)cc2)c([N+](=O)[O-])c(=O)[nH]1,112,289,142*[activator],110,0,103,101,102,100,91,RGS4-Gao HTS=112*
Cc1oc(-c2cc(Cl)cc(Cl)c2)cc1C(=O)NCCc1ccccc1,99,102,99,99,nt,nt,nt,nt,nt,nt,
COCCCNC(=O)C1CCN(C(=O)c2cc3sccc3n2Cc2ccc(F)cc2)CC1,99,98,100,96,nt,nt,nt,nt,nt,nt,
CSCCC(NC(N)=O)C(=O)NCc1cccc(Cl)c1 (stereo not drawn),109,126,109,105,nt,nt,nt,nt,nt,nt,
COc1ccc2c(c1)Cc1sc(NC(=O)c3ccco3)nc1-2,53,42,58*,46*,0,100,101,101,101,95,RGS4-Gao HTS=53*
O=C(/C=C/c1ccc(Br)o1)OCc1ccccc1,nt,nt,nt,nt,2,103,107,110,105,102,
COc1ccc2[nH]c(=O)c(COC(=O)c3cccs3)cc2c1,21*,14,22*,20*,-2,101,92,98,101,84,
CCC(=O)Nc1sc(Cc2ccc3c(c2)OCO3)c(C)c1C(N)=O,96,93,95,?,nt,nt,nt,nt,nt,nt,
O=C(O[C@@H]1Cc2c(O)cc(O)cc2O[C@@H]1c1cc(O)c(O)c(O)c1)c1cc(O)c(O)c(O)c1,48*,56,56*,32*,nt,nt,nt,nt,nt,nt,
O=C(Nc1cccc(O)c1)c1noc2c1CCCCC2,nt,nt,nt,nt,1,107,106,110,103,103,
CCN(CC)S(=O)(=O)c1cc(C(=O)Oc2cccc(-c3cnc4ccccc4n3)c2)ccc1Br,-30*,-29*,11*,-8.5*,-1,103,108,107,104,93,
Cc1ccc(C(C(=O)NC(C)(C)C)N(Cc2ccccc2)C(=O)c2snc(C(N)=O)c2N)o1 (stereo not drawn),110,92,92,161*[activator],2,103,99,105,100,105,RGS4-Gao HTS=110*
O=C1OCC2OC(O)C(O)C(O)C2OC(=O)c2cc(O)c(O)c(O)c2-c2c(O)c(O)c3oc(=O)c4c(c(O)c(O)c5oc(=O)c2c3c54)-c2c1cc(O)c(O)c2O (stereo not drawn),48*,66,36*,?,0,37*,32*,75,47*,102,
